Results: publication PMC7862700, “An all-to-all approach to the identification of sequence-specific readers for epigenetic DNA modifications on cytosine”

What was measured:
Test in all cases: DAPPL (digital affinity profiling via proximity ligation, sequencing); 10 mM Tris-HCl pH 7.5, 50 mM NaCl, 1 mM DTT, 4% glycerol, room temperature, 30 min; GST-TFs on glutathione beads, 16-mer random dsDNA library, 0.1% formaldehyde crosslink after washing; high values mean tight binding
FLI1 = target: T1, FLI1 (Homo sapiens, UniProt Q01543 1-452); conditions: protein: recombinant; tags: N-terminal GST; dsDNA, one strand shown
T1 sequence: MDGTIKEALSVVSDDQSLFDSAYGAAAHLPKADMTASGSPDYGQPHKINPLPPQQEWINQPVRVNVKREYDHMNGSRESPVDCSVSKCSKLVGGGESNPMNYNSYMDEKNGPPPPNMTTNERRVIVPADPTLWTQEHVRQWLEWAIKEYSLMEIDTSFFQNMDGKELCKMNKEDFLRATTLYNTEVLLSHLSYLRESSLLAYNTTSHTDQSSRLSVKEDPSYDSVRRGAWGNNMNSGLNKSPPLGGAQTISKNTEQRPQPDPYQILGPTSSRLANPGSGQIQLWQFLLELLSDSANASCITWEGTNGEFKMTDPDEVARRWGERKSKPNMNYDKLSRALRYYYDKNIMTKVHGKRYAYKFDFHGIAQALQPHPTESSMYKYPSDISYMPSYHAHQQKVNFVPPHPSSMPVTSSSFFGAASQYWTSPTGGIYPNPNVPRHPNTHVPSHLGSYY
Summary of the method: (§1)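 The binding signal reported is, for every hexamer, its read frequency for a factor over its read frequency for the tag-only sample. Reads came from pools of yeast-expressed, GST-fused human transcription factors on glutathione beads, barcoded with DNA and mixed with that sample, which were incubated with 200 nmole of a random double-stranded 16-mer DNA library in Tris/NaCl/DTT/glycerol buffer at room temperature for 30 min. After washing, the pools were crosslinked with 0.1% formaldehyde, proximity-ligated with BsaI/T4 ligase for 1 h at 37 °C, PCR-amplified and sequenced on an Illumina NextSeq500.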

ELK1 = target: T2, ELK1 (Homo sapiens, UniProt P19419 1-428); conditions: protein: recombinant; tags: N-terminal GST; dsDNA, one strand shown
T2 sequence: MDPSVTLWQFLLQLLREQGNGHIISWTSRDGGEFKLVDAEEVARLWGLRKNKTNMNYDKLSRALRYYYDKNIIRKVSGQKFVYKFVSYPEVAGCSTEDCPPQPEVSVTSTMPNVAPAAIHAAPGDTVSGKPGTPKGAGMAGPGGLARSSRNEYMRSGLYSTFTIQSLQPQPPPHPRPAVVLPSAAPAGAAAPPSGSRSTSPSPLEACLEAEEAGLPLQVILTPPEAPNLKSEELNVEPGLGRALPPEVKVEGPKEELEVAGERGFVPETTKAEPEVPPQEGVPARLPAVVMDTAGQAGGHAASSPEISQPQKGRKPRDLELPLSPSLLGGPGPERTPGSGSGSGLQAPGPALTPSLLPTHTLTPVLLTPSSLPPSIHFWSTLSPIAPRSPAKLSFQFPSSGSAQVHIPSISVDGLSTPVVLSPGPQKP
Summary of the method: as §1

GABPA = target: T3, GABPA (Homo sapiens, UniProt Q06546 1-454); conditions: protein: recombinant; tags: N-terminal GST; dsDNA, one strand shown
T3 sequence: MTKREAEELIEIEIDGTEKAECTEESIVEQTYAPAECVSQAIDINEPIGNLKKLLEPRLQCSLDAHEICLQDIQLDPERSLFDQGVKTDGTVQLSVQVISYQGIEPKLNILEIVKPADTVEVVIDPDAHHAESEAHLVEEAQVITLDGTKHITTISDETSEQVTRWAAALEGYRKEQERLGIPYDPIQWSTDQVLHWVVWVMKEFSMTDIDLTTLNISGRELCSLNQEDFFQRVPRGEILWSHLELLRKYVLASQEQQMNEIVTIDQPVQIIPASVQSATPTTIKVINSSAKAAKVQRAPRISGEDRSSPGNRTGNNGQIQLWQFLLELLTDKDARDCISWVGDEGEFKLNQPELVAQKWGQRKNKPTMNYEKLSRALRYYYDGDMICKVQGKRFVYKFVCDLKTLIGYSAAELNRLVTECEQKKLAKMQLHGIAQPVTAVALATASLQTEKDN
Summary of the method: as §1

ERG = target: T4, ERG (Homo sapiens, UniProt P11308 1-479); conditions: protein: recombinant; tags: N-terminal GST; dsDNA, one strand shown
T4 sequence: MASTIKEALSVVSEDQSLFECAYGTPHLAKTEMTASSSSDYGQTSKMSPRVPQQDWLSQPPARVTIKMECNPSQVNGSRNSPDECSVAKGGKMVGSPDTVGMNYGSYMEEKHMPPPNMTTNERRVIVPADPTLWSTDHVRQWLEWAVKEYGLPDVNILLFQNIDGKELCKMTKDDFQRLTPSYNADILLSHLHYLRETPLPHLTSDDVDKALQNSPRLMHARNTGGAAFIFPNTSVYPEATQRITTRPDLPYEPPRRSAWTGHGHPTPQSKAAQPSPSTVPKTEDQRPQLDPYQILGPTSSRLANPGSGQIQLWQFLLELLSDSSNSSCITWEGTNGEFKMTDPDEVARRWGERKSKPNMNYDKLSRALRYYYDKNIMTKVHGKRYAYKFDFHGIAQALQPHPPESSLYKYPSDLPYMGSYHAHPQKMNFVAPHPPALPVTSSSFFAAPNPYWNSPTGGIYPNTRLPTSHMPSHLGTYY
Summary of the method: as §1

ELF1 = ELF1 (Homo sapiens, UniProt P32519 1-619); conditions: protein: recombinant; tags: N-terminal GST; dsDNA, one strand shown
Sequence of ELF1 (P32519 whole entry): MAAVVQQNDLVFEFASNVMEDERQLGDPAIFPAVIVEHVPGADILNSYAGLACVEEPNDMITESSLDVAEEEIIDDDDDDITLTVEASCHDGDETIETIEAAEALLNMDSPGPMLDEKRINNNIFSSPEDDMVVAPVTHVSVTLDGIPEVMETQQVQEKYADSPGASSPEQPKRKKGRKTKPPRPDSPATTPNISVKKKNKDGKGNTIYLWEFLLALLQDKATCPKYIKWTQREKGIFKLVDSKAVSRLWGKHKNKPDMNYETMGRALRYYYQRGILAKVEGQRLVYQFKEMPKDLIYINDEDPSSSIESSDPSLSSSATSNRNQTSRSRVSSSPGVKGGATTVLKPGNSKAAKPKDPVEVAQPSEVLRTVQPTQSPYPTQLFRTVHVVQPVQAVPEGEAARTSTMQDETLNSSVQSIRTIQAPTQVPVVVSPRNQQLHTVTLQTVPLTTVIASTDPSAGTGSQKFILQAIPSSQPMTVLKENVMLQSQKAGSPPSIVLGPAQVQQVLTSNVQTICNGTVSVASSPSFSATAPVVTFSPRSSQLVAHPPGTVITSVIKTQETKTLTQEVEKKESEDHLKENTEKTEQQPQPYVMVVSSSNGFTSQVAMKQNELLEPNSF
Summary of the method: as §1

EHF = target: T5, EHF (Homo sapiens, UniProt Q9NZC4 1-300); conditions: protein: recombinant; tags: N-terminal GST; dsDNA, one strand shown
T5 sequence: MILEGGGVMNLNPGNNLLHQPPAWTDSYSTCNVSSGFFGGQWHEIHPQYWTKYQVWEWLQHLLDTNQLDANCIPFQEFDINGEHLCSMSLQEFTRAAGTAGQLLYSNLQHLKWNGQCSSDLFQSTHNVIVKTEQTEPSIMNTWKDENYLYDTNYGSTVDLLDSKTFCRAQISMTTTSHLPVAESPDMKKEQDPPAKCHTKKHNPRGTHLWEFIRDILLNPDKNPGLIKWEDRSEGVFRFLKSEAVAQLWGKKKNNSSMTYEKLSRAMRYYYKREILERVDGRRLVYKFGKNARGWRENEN
Summary of the method: as §1

SPI1 = SPI1 (Homo sapiens, UniProt P17947 1-270); conditions: protein: recombinant; tags: N-terminal GST; dsDNA, one strand shown
Summary of the method: as §1

SPIB = SPIB (Homo sapiens, UniProt Q01892 1-262); conditions: protein: recombinant; tags: N-terminal GST; dsDNA, one strand shown
Sequence of SPIB (Q01892 whole entry): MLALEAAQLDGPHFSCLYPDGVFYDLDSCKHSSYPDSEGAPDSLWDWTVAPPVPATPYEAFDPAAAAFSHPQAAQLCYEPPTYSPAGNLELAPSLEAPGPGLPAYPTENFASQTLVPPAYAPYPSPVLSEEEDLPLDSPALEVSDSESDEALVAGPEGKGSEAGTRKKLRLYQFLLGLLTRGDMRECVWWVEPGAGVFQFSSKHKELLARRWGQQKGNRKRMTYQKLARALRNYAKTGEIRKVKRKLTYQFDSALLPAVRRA
Summary of the method: as §1

ELK3 = target: T6, ELK3 (Homo sapiens, UniProt P41970 1-407); conditions: protein: recombinant; tags: N-terminal GST; dsDNA, one strand shown
T6 sequence: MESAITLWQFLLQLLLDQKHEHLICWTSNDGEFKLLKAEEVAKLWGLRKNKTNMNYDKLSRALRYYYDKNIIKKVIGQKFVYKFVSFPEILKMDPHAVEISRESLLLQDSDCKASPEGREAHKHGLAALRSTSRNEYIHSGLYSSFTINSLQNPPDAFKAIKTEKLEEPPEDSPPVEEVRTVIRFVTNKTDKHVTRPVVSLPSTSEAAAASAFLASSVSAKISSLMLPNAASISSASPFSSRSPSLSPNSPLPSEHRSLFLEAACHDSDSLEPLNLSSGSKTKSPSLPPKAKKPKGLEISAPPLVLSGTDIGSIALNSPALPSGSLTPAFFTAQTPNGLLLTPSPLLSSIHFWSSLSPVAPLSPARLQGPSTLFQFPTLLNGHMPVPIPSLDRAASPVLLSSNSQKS
Summary of the method: as §1

FEV = target: T7, FEV (Homo sapiens, UniProt Q99581 1-238); conditions: protein: recombinant; tags: N-terminal GST; dsDNA, one strand shown
T7 sequence: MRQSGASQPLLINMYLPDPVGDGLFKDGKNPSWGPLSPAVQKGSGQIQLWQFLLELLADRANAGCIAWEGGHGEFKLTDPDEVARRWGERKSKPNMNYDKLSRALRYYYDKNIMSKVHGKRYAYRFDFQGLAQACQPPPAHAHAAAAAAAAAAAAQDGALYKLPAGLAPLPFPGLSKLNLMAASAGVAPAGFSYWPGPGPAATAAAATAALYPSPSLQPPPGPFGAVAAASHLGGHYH
Summary of the method: as §1

ETV5 = ETV5 (Homo sapiens, UniProt P41161 1-510); conditions: protein: recombinant; tags: N-terminal GST; dsDNA, one strand shown
Sequence of ETV5 (P41161 whole entry): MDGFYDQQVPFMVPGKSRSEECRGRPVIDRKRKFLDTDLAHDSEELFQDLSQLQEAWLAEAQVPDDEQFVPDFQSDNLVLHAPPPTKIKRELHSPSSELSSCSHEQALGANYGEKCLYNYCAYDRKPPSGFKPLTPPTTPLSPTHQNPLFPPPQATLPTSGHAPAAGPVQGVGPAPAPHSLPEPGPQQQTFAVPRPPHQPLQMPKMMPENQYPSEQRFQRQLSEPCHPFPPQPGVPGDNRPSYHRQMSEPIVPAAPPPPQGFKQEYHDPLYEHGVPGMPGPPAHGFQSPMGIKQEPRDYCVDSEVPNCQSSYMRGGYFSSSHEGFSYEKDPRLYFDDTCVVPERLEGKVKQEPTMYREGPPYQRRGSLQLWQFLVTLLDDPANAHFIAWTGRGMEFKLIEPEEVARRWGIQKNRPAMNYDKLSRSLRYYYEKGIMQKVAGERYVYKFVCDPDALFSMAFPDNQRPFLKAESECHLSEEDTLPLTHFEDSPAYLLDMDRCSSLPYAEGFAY
Summary of the method: as §1

HSF1 = HSF1 (Homo sapiens, UniProt Q00613 1-529); conditions: protein: recombinant; tags: N-terminal GST; chain copies: 3; dsDNA, one strand shown
Sequence of HSF1 (Q00613 whole entry): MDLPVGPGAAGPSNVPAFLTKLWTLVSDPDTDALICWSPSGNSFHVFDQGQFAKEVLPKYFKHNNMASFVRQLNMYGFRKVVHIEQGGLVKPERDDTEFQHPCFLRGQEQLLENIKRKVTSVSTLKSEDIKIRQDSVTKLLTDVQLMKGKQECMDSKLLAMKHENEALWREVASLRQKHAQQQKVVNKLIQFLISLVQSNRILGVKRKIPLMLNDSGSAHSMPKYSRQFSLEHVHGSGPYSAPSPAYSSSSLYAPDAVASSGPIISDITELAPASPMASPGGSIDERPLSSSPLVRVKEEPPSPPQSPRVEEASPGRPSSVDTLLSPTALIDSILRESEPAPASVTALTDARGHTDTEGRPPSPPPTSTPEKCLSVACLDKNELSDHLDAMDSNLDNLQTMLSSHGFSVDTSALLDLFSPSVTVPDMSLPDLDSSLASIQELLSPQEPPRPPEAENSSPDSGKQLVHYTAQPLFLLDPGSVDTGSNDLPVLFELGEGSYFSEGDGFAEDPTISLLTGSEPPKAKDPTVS
Summary of the method: as §1

ELF4 = ELF4 (Homo sapiens, UniProt Q99607 1-663); conditions: protein: recombinant; tags: N-terminal GST; dsDNA, one strand shown
Sequence of ELF4 (Q99607 whole entry): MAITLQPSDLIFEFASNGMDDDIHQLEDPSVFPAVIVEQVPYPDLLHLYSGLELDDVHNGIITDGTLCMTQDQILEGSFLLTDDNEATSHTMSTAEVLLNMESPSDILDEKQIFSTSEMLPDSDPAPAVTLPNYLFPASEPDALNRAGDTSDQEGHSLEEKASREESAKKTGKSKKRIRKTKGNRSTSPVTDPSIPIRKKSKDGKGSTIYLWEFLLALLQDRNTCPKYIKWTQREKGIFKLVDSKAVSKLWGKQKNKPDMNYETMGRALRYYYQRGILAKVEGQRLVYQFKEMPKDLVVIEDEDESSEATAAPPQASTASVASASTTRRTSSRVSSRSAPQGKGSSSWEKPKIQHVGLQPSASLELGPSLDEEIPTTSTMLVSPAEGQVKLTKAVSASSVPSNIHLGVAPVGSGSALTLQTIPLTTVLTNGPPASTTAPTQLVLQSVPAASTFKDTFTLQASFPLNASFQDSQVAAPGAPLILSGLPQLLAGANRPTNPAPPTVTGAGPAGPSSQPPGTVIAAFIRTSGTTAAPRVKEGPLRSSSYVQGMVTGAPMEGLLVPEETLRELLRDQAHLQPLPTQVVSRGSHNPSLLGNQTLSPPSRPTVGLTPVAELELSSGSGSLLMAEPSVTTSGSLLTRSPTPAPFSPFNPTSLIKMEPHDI
Summary of the method: as §1

ELK4 = target: T8, ELK4 (Homo sapiens, UniProt P28324-2 1-405); conditions: protein: recombinant; tags: N-terminal GST; dsDNA, one strand shown
T8 sequence: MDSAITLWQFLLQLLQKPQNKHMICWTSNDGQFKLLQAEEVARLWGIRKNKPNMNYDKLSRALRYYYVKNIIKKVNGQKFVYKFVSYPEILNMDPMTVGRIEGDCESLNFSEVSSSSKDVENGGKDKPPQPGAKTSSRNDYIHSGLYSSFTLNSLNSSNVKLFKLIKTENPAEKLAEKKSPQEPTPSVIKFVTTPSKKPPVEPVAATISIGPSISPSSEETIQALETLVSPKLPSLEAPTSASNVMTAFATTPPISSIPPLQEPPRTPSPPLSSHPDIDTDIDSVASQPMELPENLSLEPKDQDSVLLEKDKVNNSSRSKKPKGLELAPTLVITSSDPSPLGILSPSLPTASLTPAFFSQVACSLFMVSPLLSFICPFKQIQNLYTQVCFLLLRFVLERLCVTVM
Summary of the method: as §1

ETV2 = target: T9, ETV2 (Homo sapiens, UniProt O00321 1-342); conditions: protein: recombinant; tags: N-terminal GST; dsDNA, one strand shown
T9 sequence: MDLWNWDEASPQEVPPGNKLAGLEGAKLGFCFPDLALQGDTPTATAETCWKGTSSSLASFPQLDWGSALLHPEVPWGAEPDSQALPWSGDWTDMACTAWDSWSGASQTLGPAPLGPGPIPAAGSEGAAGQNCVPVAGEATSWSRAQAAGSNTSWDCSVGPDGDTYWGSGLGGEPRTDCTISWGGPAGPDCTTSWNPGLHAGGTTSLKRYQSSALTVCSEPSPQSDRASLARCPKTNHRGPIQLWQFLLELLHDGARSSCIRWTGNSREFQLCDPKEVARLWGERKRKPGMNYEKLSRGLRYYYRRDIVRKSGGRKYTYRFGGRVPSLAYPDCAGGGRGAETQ
Summary of the method: as §1

ELF3 = target: T10, ELF3 (Homo sapiens, UniProt P78545 1-371); conditions: protein: recombinant; tags: N-terminal GST; dsDNA, one strand shown
T10 sequence: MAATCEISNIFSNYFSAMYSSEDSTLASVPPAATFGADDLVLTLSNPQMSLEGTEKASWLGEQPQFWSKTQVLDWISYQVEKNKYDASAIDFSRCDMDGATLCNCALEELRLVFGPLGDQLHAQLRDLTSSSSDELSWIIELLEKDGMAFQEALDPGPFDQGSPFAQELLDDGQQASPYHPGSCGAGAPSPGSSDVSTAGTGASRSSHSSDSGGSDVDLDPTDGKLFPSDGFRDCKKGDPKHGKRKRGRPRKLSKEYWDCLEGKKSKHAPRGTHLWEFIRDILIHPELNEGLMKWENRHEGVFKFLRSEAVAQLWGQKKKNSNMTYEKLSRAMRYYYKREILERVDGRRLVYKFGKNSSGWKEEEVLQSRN
Summary of the method: as §1

CRX = CRX (Homo sapiens, UniProt O43186 1-299); conditions: protein: recombinant; tags: N-terminal GST; dsDNA, one strand shown
Sequence of CRX (O43186 whole entry): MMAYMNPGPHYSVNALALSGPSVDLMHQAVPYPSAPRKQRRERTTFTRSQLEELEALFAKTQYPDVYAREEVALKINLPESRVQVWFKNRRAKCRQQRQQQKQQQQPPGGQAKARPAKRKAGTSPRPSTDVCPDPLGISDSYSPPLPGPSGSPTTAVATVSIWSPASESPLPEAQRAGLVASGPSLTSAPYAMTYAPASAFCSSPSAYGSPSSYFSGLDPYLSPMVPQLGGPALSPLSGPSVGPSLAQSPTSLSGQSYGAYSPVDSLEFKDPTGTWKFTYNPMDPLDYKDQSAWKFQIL
Summary of the method: as §1

ETV1 = ETV1 (Homo sapiens, UniProt P50549 1-477); conditions: protein: recombinant; tags: N-terminal GST; dsDNA, one strand shown
Sequence of ETV1 (P50549 whole entry): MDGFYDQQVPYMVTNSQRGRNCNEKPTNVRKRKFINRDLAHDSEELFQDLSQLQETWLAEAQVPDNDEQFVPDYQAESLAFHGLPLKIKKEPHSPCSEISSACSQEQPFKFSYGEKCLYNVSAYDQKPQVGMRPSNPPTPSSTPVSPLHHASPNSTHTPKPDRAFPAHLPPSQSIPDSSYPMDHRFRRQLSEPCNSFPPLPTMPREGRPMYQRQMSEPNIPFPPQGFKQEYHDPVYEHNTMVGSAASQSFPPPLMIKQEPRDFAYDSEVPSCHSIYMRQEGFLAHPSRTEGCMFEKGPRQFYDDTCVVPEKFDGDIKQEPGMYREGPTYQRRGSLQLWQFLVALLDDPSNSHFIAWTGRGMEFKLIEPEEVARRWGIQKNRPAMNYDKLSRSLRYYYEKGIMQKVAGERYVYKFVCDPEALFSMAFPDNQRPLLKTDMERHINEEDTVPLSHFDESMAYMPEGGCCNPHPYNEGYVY
Summary of the method: as §1

Sequence: AAAAGA
- binding signal (FLI1): 1.11 fold enrichment (6-mer frequency, TF over GST control)
- binding signal (ELK1): 1.19 fold enrichment (6-mer frequency, TF over GST control)
- binding signal (GABPA): 1.19 fold enrichment (6-mer frequency, TF over GST control)
- binding signal (ERG): 1.06 fold enrichment (6-mer frequency, TF over GST control)
- binding signal (ELF1): 1.06 fold enrichment (6-mer frequency, TF over GST control)
- binding signal (EHF): 1.2 fold enrichment (6-mer frequency, TF over GST control)
- binding signal (SPI1): 1.5 fold enrichment (6-mer frequency, TF over GST control)
- binding signal (SPIB): 1.26 fold enrichment (6-mer frequency, TF over GST control)
- binding signal (ELK3): 1.11 fold enrichment (6-mer frequency, TF over GST control)
- binding signal (FEV): 1.07 fold enrichment (6-mer frequency, TF over GST control)
- binding signal (ETV5): 1.12 fold enrichment (6-mer frequency, TF over GST control)
- binding signal (HSF1): 1.43 fold enrichment (6-mer frequency, TF over GST control)
- binding signal (ELF4): 1.2 fold enrichment (6-mer frequency, TF over GST control)
- binding signal (ELK4): 1.2 fold enrichment (6-mer frequency, TF over GST control)
- binding signal (ETV2): 1.1 fold enrichment (6-mer frequency, TF over GST control)
- binding signal (ELF3): 1.17 fold enrichment (6-mer frequency, TF over GST control)
- binding signal (CRX): 1.28 fold enrichment (6-mer frequency, TF over GST control)
- binding signal (ETV1): 1.14 fold enrichment (6-mer frequency, TF over GST control)
